Source: PubChem BioAssay (NCATS)
Records with an inconclusive call do not appear. The source made the active and inactive calls. Unless noted, calls come from the whole dose curve; as a rule, active = well fitted curve in the direction sought with a large enough effect; inconclusive = small, poorly fitted or top-dose-only effect, or another doubt; inactive = no such curve, though single readings can be large; an effect the other way counts as inactive or inconclusive.

Legend:
[1] = molecular target: Glucocorticoid receptor (Homo sapiens) (UniProt P04150); assay: GR-GFP Redistribution (AID 450;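 active = compounds whose dose series gives a full or clear partial fitted curve of increased nuclear translocation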; note: potency is the fitted concentration of half-maximal effect); conditions: U2OS GR-GFP nuclear translocation, laser cytometry, 2 h
[2] = molecular target: Glucocorticoid receptor (Homo sapiens) (UniProt P04150); assay: GR-EFC Redistribution (AID 451; calls by dose curve; note: potency is the fitted concentration of half-maximal effect); conditions: CHO-K1 GR-EFC translocation, beta-gal luminescence, 2 h
Summary of the method: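 CHO-K1 cells expressing nuclear EA and GR-ED fragments of b-gal; compounds titrated up to 46 uM final, 2 h at 37 C. GR nuclear translocation read as complemented b-gal luminescence after 1 h RT detection.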

[3] = molecular target: Mitogen-activated protein kinase 10 (Mus musculus) (UniProt Q61831); assay: JNK3 AlphaScreen Assay (AID 530; active = well fitted curve in either direction with a large enough effect, not every such curve was filed as active;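 note: kinase came from lysate of stimulated human HepG2 cells; signal reports phosphorylation of biotinylated GST-cJun 1-79 at Ser73 with 10 µM ATP; % is set by controls: 0 for no effect and ±100 for the full control effect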)
Summary of the method: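 Activity was read by AlphaScreen after JNK3-containing HepG2 lysate (cytokine pre-activated) phosphorylated biotinylated GST-cJun with 10 uM ATP at room temperature. Phospho-Ser73 cJun antibody with Protein-A acceptor beads provided detection.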

[4] = qHTS Assay for Lipid Storage Modulators (AID 1519; calls by dose curve; for activity change, negative = inhibition: % is set by controls: 0 for no effect and ±100 for the full control effect); conditions: Drosophila S3 cells, BODIPY lipid droplet/cell ratio, laser cytometry, cells loaded with oleic acid; for activity change, negative = inhibition: at 57.5 µM (top of the series)
Summary of the method: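 Cells seeded at 5,000 per well were treated with compounds over a concentration series and loaded with oleic acid (400 uM, as added). Lipid droplet fluorescence (488 nm excitation, 500-530 nm channel) was read by laser-scanning cytometry and normalized to 20 uM Triacsin C.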

[5] = molecular target: Ubiquitin carboxyl-terminal hydrolase 1 (Homo sapiens) (UniProt O94782); assay: Inhibitors of USP1/UAF1: Pilot qHTS (AID 504865);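 note: rhodamine fluorescence freed from ubiquitin-rhodamine substrate followed over time; top concentration of the series differs between compounds; % is set by controls: 0 for no effect and ±100 for the full control effect; nearly all actives have a fitted effect of over 35% in size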
Summary of the method: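 USP1/UAF1 complex at 1 nM preincubated 15 min at room temperature with compound, then Ub-Rho substrate added at 150 nM final. Fluorescence (480/540 nm) read kinetically in 50 mM HEPES pH 7.8, 0.5 mM EDTA, 1 mM TCEP, 0.1 mg/ml BSA, 0.01% Tween-20.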

[6] = molecular target: DNA dC->dU-editing enzyme APOBEC-3G (Homo sapiens) (UniProt Q9HC16); assay: qHTS for inhibitors of Vif-A3G interactions: Validation (AID 588379); note: 0% is about no effect
Summary of the method: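 Yellow fluorescence (Ex 488, Em 500-530) of Vif-coexpressing HeLa A3G-eYFP cells, scanned by Acumen cytometer, reports blocked A3G degradation. Cells plated at 700/well overnight at 37 deg C before compound addition, then a further overnight compound incubation at 37 deg C.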

[7] = test system: Zika virus NS2B-NS3 protease; assay: Primary screen GU AMC qHTS for Zika virus inhibitors (AID 1347154);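 note: 0% = no-inhibitor control and -100% = no-enzyme control; nearly all actives have a fitted effect of over 70% in size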
Summary of the method: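 Unlinked Zika NS2B hydrophilic domain–NS3 protease complex at 25 nM in 10 mM Tris-HCl pH 8.0, 0.01% Tween 20, with an AMC peptide substrate. Fluorescence change (340/450 nm) over 15 min at room temperature, normalized to controls, fitted to 4-parameter Hill.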

[8] = Primary qHTS for small molecule stabilizers of the endoplasmic reticulum resident proteome: Secreted ER Calcium Modulated Protein (SERCaMP) assay (AID 1508630); note: % is set by controls: 0 for no effect and ±100 for the full control effect
Summary of the method: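 The SH-SY5Y reporter protocol was run at 3 concentrations up to 38.3 uM (primary) or 11 concentrations (follow-up): 16 h compound, 100 nM thapsigargin for 4 h, then extracellular luciferase luminescence.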

[9] = molecular target: 3',5'-cyclic-AMP phosphodiesterase 4B (Homo sapiens) (UniProt Q07343); assay: qHTS Assay for Inhibitors of PDE-IV (AID 607; active = well fitted activation curve with a large enough effect in the main read-out, with a control signal flat, not every such curve was filed as active; note: % of control where 0% means no effect)
Summary of the method: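 ACTOne HEK293 cells carry a modified cAMP-gated CNG channel and express endogenous PDE4; plated 1000 cells/well, compounds up to 22.9 uM final. Membrane-potential dye fluorescence (ex 535/em 590) was read; parental cells received 10 uM forskolin + 100 uM RO 20-1724.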

[10] = molecular target: Cytochrome P450 1A2 (Homo sapiens) (UniProt P05177); assay: p450-cyp1a2 (AID 410; calls by dose curve; note: potency is the fitted concentration of half-maximal effect)
Summary of the method: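 Luminescent demethylation readout: Luciferin-ME (100uM, equal to Km) turned over by 20nM CYP1A2 for 60 min at room temperature after NADPH regeneration addition, following 10 min compound preincubation. Normalization used 57 uM furafylline as full inhibition.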

[11] = measured here: cell count channel max response
[12] = measured here: lipid channel max response

Chain of DNA dC->dU-editing enzyme APOBEC-3G (Homo sapiens) (Q9HC16 whole entry, looked up): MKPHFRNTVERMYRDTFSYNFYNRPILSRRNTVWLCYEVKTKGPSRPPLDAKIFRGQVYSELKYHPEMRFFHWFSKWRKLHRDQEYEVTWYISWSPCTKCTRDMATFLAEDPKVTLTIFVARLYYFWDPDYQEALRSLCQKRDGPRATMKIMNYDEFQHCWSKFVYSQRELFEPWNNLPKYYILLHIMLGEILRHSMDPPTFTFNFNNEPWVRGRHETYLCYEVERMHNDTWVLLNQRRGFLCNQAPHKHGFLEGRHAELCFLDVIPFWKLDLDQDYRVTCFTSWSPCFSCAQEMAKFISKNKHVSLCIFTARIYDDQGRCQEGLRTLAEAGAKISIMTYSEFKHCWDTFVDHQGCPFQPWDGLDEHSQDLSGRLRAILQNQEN
Chain of Ubiquitin carboxyl-terminal hydrolase 1 (Homo sapiens) (O94782 whole entry, looked up): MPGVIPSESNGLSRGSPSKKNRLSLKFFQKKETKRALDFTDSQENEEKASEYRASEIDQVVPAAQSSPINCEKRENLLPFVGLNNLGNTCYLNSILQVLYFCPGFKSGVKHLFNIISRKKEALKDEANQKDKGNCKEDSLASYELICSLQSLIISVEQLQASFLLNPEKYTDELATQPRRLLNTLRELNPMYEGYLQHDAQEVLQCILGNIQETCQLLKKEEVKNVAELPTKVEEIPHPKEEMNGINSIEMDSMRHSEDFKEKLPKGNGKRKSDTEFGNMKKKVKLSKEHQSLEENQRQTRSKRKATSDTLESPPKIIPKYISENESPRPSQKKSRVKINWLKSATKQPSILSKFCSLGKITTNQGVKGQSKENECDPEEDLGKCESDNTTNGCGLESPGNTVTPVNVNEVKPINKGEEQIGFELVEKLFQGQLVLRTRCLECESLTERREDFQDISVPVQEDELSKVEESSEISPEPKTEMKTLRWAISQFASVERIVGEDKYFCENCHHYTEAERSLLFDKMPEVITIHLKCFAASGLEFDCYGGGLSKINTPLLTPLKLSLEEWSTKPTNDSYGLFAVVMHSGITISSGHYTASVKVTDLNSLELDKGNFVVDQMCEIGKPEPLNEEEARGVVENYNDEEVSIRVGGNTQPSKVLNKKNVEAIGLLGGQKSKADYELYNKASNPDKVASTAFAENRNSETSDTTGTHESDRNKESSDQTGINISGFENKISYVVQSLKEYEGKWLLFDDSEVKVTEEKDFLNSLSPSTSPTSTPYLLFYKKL
Chain of Glucocorticoid receptor (Homo sapiens) (P04150 whole entry, looked up, the tested form may be a part): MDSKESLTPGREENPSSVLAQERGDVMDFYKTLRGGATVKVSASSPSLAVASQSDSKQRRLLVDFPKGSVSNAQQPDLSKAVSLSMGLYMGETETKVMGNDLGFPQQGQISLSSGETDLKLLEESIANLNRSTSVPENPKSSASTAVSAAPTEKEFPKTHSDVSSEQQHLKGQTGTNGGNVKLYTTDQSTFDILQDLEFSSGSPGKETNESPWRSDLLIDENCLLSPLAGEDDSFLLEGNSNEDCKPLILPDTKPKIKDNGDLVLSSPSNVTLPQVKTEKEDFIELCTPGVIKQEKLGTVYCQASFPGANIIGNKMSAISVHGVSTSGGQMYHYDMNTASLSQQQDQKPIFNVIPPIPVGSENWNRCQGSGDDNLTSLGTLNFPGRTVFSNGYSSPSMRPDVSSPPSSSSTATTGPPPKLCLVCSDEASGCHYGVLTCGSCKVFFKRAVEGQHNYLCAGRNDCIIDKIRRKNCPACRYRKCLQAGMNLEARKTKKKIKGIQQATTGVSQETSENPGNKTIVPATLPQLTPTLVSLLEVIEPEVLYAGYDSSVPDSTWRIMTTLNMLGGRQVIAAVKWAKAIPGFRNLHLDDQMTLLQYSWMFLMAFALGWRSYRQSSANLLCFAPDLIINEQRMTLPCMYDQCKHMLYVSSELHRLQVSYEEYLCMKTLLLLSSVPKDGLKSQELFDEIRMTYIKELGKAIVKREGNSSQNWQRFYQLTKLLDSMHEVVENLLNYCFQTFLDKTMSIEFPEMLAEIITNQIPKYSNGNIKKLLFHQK
Chain of Cytochrome P450 1A2 (Homo sapiens) (P05177 whole entry, looked up): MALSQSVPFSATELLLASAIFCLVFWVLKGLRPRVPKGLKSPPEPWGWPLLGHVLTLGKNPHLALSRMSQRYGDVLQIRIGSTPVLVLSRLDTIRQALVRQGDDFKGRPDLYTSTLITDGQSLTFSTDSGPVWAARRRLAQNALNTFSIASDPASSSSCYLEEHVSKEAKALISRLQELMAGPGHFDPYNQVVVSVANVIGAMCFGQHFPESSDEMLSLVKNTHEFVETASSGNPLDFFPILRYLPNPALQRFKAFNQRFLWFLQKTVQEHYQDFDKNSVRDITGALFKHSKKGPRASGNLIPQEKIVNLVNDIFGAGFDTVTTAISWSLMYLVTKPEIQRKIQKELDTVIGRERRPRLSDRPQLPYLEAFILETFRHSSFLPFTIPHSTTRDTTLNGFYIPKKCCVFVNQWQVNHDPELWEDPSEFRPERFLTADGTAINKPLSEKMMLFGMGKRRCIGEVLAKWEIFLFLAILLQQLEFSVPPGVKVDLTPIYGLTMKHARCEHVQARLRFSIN
Chain of 3',5'-cyclic-AMP phosphodiesterase 4B (Homo sapiens) (Q07343 whole entry, looked up): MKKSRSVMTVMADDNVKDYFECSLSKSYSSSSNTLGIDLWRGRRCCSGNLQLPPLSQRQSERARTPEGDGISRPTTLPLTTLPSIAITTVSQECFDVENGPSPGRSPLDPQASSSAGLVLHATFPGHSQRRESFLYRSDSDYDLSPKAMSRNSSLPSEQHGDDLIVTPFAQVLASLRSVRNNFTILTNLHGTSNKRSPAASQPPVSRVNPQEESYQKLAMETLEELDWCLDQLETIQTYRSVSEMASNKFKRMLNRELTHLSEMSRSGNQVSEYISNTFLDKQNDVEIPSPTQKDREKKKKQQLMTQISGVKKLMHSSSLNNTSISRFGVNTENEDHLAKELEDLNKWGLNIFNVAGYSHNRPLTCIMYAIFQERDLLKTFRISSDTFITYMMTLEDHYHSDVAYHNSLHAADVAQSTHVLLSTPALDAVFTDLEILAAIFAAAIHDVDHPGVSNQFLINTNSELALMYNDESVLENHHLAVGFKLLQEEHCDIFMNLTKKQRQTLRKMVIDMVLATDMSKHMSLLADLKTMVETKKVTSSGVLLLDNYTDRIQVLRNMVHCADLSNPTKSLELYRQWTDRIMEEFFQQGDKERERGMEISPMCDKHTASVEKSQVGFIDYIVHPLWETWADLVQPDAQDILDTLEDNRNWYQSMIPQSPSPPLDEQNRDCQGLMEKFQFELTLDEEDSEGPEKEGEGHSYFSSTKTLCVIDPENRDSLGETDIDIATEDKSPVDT

CCCCCC(=O)O[C@H](CC(=O)O)C[N+](C)(C)C
0.652%: max response [4, 11]
2.66%: max response [4, 12]
inactive: Potency [1] > 46 µM | Potency [2] > 46 µM | Potency [3] | activity change, negative = inhibition [4] 1.82% | Potency [5] | Potency [6] | Potency [7] | Potency [8]

N[C@]1(C(=O)O)CCc2cc(P(=O)(O)O)ccc21
-7.84%: max response [4, 11]
inactive: Potency [1] > 46 µM | Potency [2] > 46 µM | Potency [3] | Potency [9] | activity change, negative = inhibition [4] -2.38% | Potency [5] | Potency [6] | Potency [7] | Potency [8]
-8.48%: max response [4, 12]

CCCCCCCCCCCCC/C=C\[C@@H](O)[C@H](CO)NC(C)=O
active: Potency [10] 20 µM
inactive: Potency [1] > 46 µM | Potency [3] | Potency [9] | activity change, negative = inhibition [4] -6.83% | Potency [6] | Potency [7] | Potency [8]
9.95%: max response [4, 11]
-0.444%: max response [4, 12]

N[C@@H](C(=O)O)c1ccc(P(=O)(O)O)cc1
active: Potency [10] 20 µM
3.42%: max response [4, 11]
7.2%: max response [4, 12]
inactive: Potency [1] > 46 µM | Potency [2] > 46 µM | Potency [3] | Potency [9] | activity change, negative = inhibition [4] 2.44% | Potency [6] | Potency [7] | Potency [8]

c1ncc(CC2CCNCC2)[nH]1
-15.8%: max response [4, 12]
-18.2%: max response [4, 11]
inactive: Potency [1] > 46 µM | Potency [2] > 46 µM | Potency [3] | Potency [9] | activity change, negative = inhibition [4] 0.0288% | Potency [5] | Potency [6] | Potency [7] | Potency [8]

C[C@](N)(C(=O)O)c1ccc(-c2nn[nH]n2)cc1
14.3%: max response [4, 12]
7.75%: max response [4, 11]
inactive: Potency [1] > 46 µM | Potency [3] | activity change, negative = inhibition [4] 7.08% | Potency [5] | Potency [6] | Potency [7] | Potency [8]
active: Potency [10] 39.8 µM

Cc1ncc2c(c1O)COP(=O)(O)OC2
-3.73%: max response [4, 11]
-4.32%: max response [4, 12]
inactive: Potency [1] > 46 µM | Potency [2] > 46 µM | Potency [3] | Potency [9] | activity change, negative = inhibition [4] 0.354% | Potency [5] | Potency [6] | Potency [7] | Potency [8]

Cc1o[nH]c(=O)c1CC[C@H](N)C(=O)O
-2.41%: max response [4, 12]
inactive: Potency [1] > 46 µM | Potency [2] > 46 µM | Potency [3] | Potency [9] | activity change, negative = inhibition [4] 4.78% | Potency [5] | Potency [6] | Potency [7] | Potency [8]
-7.36%: max response [4, 11]

N[C@@H](Cn1cc(F)c(=O)[nH]c1=O)C(=O)O
14.7%: max response [4, 12]
17.5%: max response [4, 11]
inactive: Potency [1] > 46 µM | Potency [2] > 46 µM | Potency [3] | activity change, negative = inhibition [4] -2.96% | Potency [5] | Potency [6] | Potency [7] | Potency [8]
